According to PubChem BioAssay (NCATS):
Where “and” joins values, the source holds several entries; their conditions need not be identical. Identical values can stand only once. Results filed as inconclusive are left out. Calls of active or inactive are those of the source. Unless noted, calls come from the whole dose curve; as a rule, active = well fitted curve in the direction sought with a large enough effect; inconclusive = small, poorly fitted or top-dose-only effect, or another doubt; inactive = no such curve, though single readings can be large; an effect the other way counts as inactive or inconclusive.

Tests used:
[1] = Cell Viability - BJ (AID 421; calls by dose curve;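 note: potency is the fitted concentration of half-maximal effect; cells exposed to compound for 40 hours at 37 °C before readout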); conditions: BJ fibroblast viability, qHTS
Outline: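 Quantitative HTS: ATP depletion in BJ cells after 40 hr compound exposure in complete culture medium, detected with CellTiter-Glo; AC50 from standard Hill fits.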

[2] = Cell Viability - MRC5 (AID 434; calls by dose curve;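 note: potency is the fitted concentration of half-maximal effect; cells exposed to compound for 40 hours at 37 °C; potency reflects cytotoxicity seen as loss of intracellular ATP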); conditions: MRC5 lung fibroblast viability, qHTS
Outline: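 Decrease in intracellular ATP, quantified by luciferase light output, reflects compound toxicity toward MRC5 cells exposed for 40 hr in complete culture medium. Concentration-response curves, scaled between DMSO and 100 uM tamoxifen, gave AC50 values.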

[3] = target: Mitogen-activated protein kinase 10 (Mus musculus) (UniProt Q61831); assay: JNK3 AlphaScreen Assay (AID 530; active = well fitted curve in either direction with a large enough effect, not every such curve was filed as active;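 note: kinase came from lysate of stimulated human HepG2 cells; signal reports phosphorylation of biotinylated GST-cJun 1-79 at Ser73 with 10 µM ATP; % is set by controls: 0 for no effect and ±100 for the full control effect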); conditions: JNK3 lysate, c-Jun phosphorylation; series mostly up to 57.1 µM
Outline: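 Phosphorylation of biotinylated GST-cJun(1-79) at Ser73 is measured by AlphaScreen proximity luminescence. Enzyme is JNK3 in HepG2 lysates activated with interleukin-1beta and tumor necrosis factor alpha; ATP is 10 uM final.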

[4] = Cell Viability - NIH 3T3 (AID 541); conditions: NIH 3T3 cell viability, qHTS; activity change, negative = cytotoxicity: at 92.2 µM (top of the series);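 note: plate controls were DMSO alone for no effect and tamoxifen positive control for full effect; nearly all actives have a fitted effect of over 25% in size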
Outline: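 Intracellular ATP (CellTiter-Glo luminescence, 20 min at room temperature) measured after 40 hr compound exposure at 37 °C of 1000 NIH 3T3 mouse fibroblasts/well in complete medium; AC50 derived by Hill-equation modelling of qHTS concentration-response curves.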

[5] = Cell Viability - Mesenchymal (AID 546); conditions: mesenchymal cells viability, qHTS; activity change, negative = cytotoxicity: at 91.7 µM (top of the series);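 note: cells exposed to compound for 40 hours before reading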
Outline: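 In this qHTS cytotoxicity format, glomerulus-derived human mesenchymal kidney cells received compound for 40 hr, then luciferase-based ATP quantitation. Concentration-response data were fitted with the Hill equation.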

[6] = Cellular Toxicity (caspase-3) HepG2 (AID 654); conditions: HepG2 caspase-3 activation, luminescence, 0% = DMSO only, 100% = tamoxifen; series mostly up to 92.2 µM;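 note: cells exposed to compound for 16 hours before reading; 0% = DMSO alone and 100% = caspase signal from 100 µM tamoxifen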
Outline: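 Caspase 3/7 activation is measured as a luminescence increase (aminoluciferin substrate) after 16 h compound exposure of human hepatocarcinoma HepG2 cells. AC50 values are Hill fits, scaled between DMSO baseline and 100 uM tamoxifen stimulation.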

[7] = Cellular Toxicity (caspase-3) HUV-EC-C (AID 656); conditions: HUV-EC-C cells, caspase-3 activation (apoptosis), vehicle = 0, 100 µM tamoxifen = 100%; series mostly up to 92.2 µM
Outline: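 Luminescent Caspase-Glo 3/7 readout after 16 h, 37 °C compound exposure of HUV-EC-C endothelial cells, 1000 per well, complete medium. AC50 derived by Hill fitting, with DMSO as baseline and 100 uM tamoxifen as full activation.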

[8] = Cellular Toxicity (caspase-3) MRC-5 (AID 659); conditions: MRC-5 cells, luminescence, normalized: DMSO 0%, 10 µM staurosporine 100%; series mostly up to 91.7 µM
Outline: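 Apoptosis readout in MRC-5 cells: luciferase light generated after caspase 3/7 cleaves a peptide-aminoluciferin substrate, measured post 16 hr compound incubation at 37 °C.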

[9] = Cellular Toxicity (caspase-3) Mesangial (AID 660); conditions: mesangial cells, normalized: DMSO 0%, 100 µM tamoxifen 100%; series mostly up to 91.7 µM;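 note: combined caspase 3 and 7 activity read by Caspase-Glo luminescence; cells exposed to compound for 16 h before the caspase read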
Outline: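 Caspase 3/7 activation measured by Caspase-Glo 3/7 luminescence (20 min, room temperature) following 16 h exposure of mesangial cells (1000/well); AC50 from Hill-equation fit, normalized to DMSO and 100 uM tamoxifen.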

[10] = Cellular Toxicity (caspase-3) Hek293 (AID 664); conditions: HEK293 caspase-3 activation, DMSO = 0%, 100 µM tamoxifen = 100%; series mostly up to 92.2 µM;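 note: cells exposed to compound for 16 h at 37 °C before readout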
Outline: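 Concentration-response qHTS: caspase 3/7 activation measured by luminescent aminoluciferin substrate cleavage after 16 h compound exposure of Hek 293 cells. AC50 from Hill equation, with DMSO as basal and 100 uM tamoxifen as 100%.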

[11] = Cellular Toxicity (caspase-3) Renal Proximal Tubule (AID 667); conditions: renal proximal tubule cells, primary cells freshly taken from rat, solvent-only wells 0%, staurosporine 100%; series mostly up to 91.7 µM;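 note: cells exposed to compound for 16 hours at 37 °C before detection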
Outline: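 Caspase 3/7 activation measured by luminescent aminoluciferin release in primary rat proximal tubule cells after 16 hr compound exposure at 37 °C. AC50 from Hill-fitted concentration-response, scaled between DMSO and 10 uM staurosporine.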

[12] = MultiTox-Fluor Cytotoxicity Assay - LYMP1-003 - Live Cells (AID 962); conditions: LYMP1-003 lymphoblastoid cells, MultiTox-Fluor live-cell protease fluorescence; series mostly up to 92.2 µM;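 note: cells exposed to compound for 16 hours at 37 °C; 0% = DMSO only and full loss = 92 µM tetraoctylammonium bromide; cytotoxic hits lower the live-cell protease signal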
Outline: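 Live-cell protease activity (GF-AFC substrate, 405/510 nm, 60 min at room temperature) after 16 h, 37 C compound exposure of human lymphoblastoid LYMP1-003 cells; concentration-response fitted to the Hill equation for AC50.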

[13] = Cell Viability - LYMP1-003 - Assay at 40 hr (AID 964); conditions: LYMP1-003 lymphoblastoid viability; series mostly up to 92.2 µM; note: % is set by controls: 0 for no effect and ±100 for the full control effect; nearly all actives have a fitted effect of over 60% in size
Outline: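 Viability is taken as cellular ATP, read by CellTiter-Glo luminescence after 40 h of compound exposure at 37 C. Cells: human lymphoblastoid line LYMP1-003 at 2500/well; AC50 values derived by Hill-equation fitting of concentration-response data.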

[14] = Cell Viability - LYMP2-011 (AID 969); conditions: LYMP2-011 lymphoblastoid cells viability; series mostly up to 92.2 µM;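 note: 0% = DMSO only and full inhibition = 92 µM tetraoctylammonium bromide; nearly all actives have a fitted effect of over 60% in size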
Outline: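 Cytotoxicity qHTS with ATP content as read-out: lymphoblastoid cells (2500/well) exposed to compound for 24 h at 37 C, then luciferase luminescence measured. Concentration-response data fitted with the standard Hill equation to give AC50.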

[15] = Cell Viability - LYMP2-013 (AID 970); conditions: LYMP2-013 lymphoblastoid cells viability; series mostly up to 92.2 µM;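 note: 0% = DMSO only and full inhibition = tetraoctylammonium bromide control; nearly all actives have a fitted effect of over 55% in size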
Outline: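 qHTS cytotoxicity: ATP-dependent luminescence (CellTiter-Glo, 30 min room temperature) read after 24 h compound exposure at 37 C of 2500 LYMP2-013 lymphoblastoid cells per well. Concentration-response fitted with Hill equation to give AC50.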

[16] = Cell Viability - LYMP2-017 (AID 972); conditions: LYMP2-017 lymphoblastoid cell viability; series mostly up to 92.2 µM; note: % is set by controls: 0 for no effect and ±100 for the full control effect; nearly all actives have a fitted effect of over 55% in size
Outline: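 CellTiter-Glo luminescence (cellular ATP, 30 min RT) measured cytotoxicity after 24 hr compound treatment at 37 C. Cells were a human lymphoblastoid line, LYMP2-017, plated at 2500/well and incubated 5 hr first; concentration-response fitted with Hill equation for AC50.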

[17] = Cell Viability - LYMP2-007 (AID 979); conditions: LYMP2-007 lymphoblastoid cell viability; series mostly up to 92.2 µM;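 note: cells exposed to compound for 24 h before reading; 0% = DMSO only and the negative end = 92 µM tetraoctylammonium bromide; nearly all actives have a fitted effect of over 60% in size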
Outline: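 AC50 values come from Hill-equation fits of luminescent intracellular ATP (CellTiter-Glo, 30 min, room temperature) following 24 h compound exposure at 37 C. Cells: LYMP2-007 lymphoblastoid line, 2500 per well, in complete culture medium.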

[18] = qHTS Assay for Identification of Small Molecule Inducers of Hypoxia Response (AID 2120; active = well fitted curve in the direction sought with a large enough effect in the signal ratio, with a control signal flat, not every such curve was filed as active; the % refers to the signal ratio; note: 0% is about no effect); conditions: hypoxia response reporter cells, beta-lactamase ratio readout; series mostly up to 104 µM
Outline: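 Reporter induction read as the CCF4 blue/green (460nm/530nm) emission ratio after 2.5 h dye loading at room temperature. ME-180 HRE-beta-lactamase cells received titrated compounds for 17 h at 37 degrees Celsius; AC50 values derived.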

[19] = qHTS assay for small molecule antagonists of retinoid X receptor alpha signaling (AID 588546); conditions: HEK293T RXRa-UAS-bla, beta-lactamase ratio, antagonist mode; measured here: W530 green channel, cytotoxicity proxy;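 note: cells stimulated with 9-cis-retinoic acid as agonist; % is set by controls: 0 for no effect and ±100 for the full control effect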
Outline: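 Beta-lactamase reporter inhibition, read as CCF4 fluorescence ratio (ex 405, em 460/530 nm) after 2 h at RT. HEK293T UAS-bla cells, 2500/well, were stimulated with 9-cis-RA at 500 or 100 nM final alongside test compound for 18 h at 37 C.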

[20] = target: Peroxisome proliferator-activated receptor alpha (Homo sapiens) (UniProt Q07869); assay: qHTS assay for small molecule agonists of the peroxisome proliferator-activated receptor alpha (PPARalpha) signaling pathway (AID 651778); conditions: PathHunter PPARalpha complementation, chemiluminescence, 6 h; max response: stronger effect = higher value; note: % of control where 0% means no effect
Outline: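 Cells plated at 2,000/well and held overnight at 37 C, 5% CO2, then compound added by pin tool for 6 hr; after PathHunter detection reagent and 60 min at room temperature, chemiluminescence from enzyme complementation was read.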

Chain of Peroxisome proliferator-activated receptor alpha (Homo sapiens) (Q07869 whole entry, looked up): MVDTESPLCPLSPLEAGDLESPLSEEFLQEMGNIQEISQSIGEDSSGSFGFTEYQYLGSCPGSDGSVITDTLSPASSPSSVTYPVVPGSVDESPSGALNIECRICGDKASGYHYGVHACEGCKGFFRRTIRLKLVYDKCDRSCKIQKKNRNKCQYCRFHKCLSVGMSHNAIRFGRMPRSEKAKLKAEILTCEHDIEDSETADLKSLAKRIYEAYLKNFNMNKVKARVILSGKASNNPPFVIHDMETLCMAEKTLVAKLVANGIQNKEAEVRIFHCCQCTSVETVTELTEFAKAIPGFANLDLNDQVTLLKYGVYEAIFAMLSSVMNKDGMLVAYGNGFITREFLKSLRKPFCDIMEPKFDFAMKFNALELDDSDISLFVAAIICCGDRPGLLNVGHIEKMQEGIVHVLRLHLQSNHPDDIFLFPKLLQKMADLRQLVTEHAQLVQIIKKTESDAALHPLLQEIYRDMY

Cc1c(N=C=O)cccc1N=C=O
inactive: Potency [1] > 92 µM | Potency [2] > 92 µM | Potency [3] | Potency [4] | activity change, negative = cytotoxicity [5] -3.51% | outcome [6] | outcome [7] | outcome [8] | outcome [9] | outcome [10] | outcome [11] | Potency [12] | Potency [13] | Potency [14] | Potency [15] | Potency [16] | Potency [17] | outcome [18] | max response [20] -4.58% and -0.661%
-2.03% and -4.55%: max response [19]

CCCCCCCCO
inactive: Potency [1] > 92 µM | Potency [2] > 92 µM | Potency [3] | Potency [4] | activity change, negative = cytotoxicity [5] -3.19% | outcome [6] | outcome [7] | outcome [8] | outcome [9] | outcome [10] | outcome [11] | Potency [12] | Potency [13] | Potency [14] | Potency [15] | Potency [16] | Potency [17] | outcome [18] | max response [20] 2.47% and -5.18% and -0.424%
-5.18% and -18.2% and -19.2%: max response [19]

CCO[Si](CCCN)(OCC)OCC
-0.81% and -5.53%: max response [19]
inactive: Potency [1] > 92 µM | Potency [2] > 92 µM | Potency [3] | Potency [4] | activity change, negative = cytotoxicity [5] -8.88% | outcome [6] | outcome [7] | outcome [8] | outcome [9] | outcome [10] | outcome [11] | Potency [12] | Potency [13] | Potency [14] | Potency [15] | Potency [16] | Potency [17] | outcome [18] | max response [20] -1.45% and -1.48%

CC1(C)CC(N=C=O)CC(C)(CN=C=O)C1 (configuration not stated)
-0.108% and -15.8%: max response [19]
inactive: Potency [1] > 92 µM | Potency [2] > 92 µM | Potency [3] | Potency [4] | activity change, negative = cytotoxicity [5] 8.39% | outcome [6] | outcome [7] | outcome [8] | outcome [9] | outcome [10] | outcome [11] | Potency [12] | Potency [13] | Potency [14] | Potency [15] | Potency [16] | Potency [17] | outcome [18] | max response [20] -1.83% and -0.793%

CCC(C)c1ccccc1O (configuration not stated)
-6.22% and -6.2% and -6.14%: max response [19]
inactive: Potency [1] > 92 µM | Potency [2] > 92 µM | Potency [3] | Potency [4] | activity change, negative = cytotoxicity [5] 1.63% and 2.6% | outcome [6] | outcome [7] | outcome [8] | outcome [9] | outcome [10] | outcome [11] | Potency [12] | Potency [13] | Potency [14] | Potency [15] | Potency [16] | Potency [17] | outcome [18] | max response [20] 4.33% and -1.41% and -1.75%

COc1ccccc1CNc1ncnc2ccc(-c3cccc(NS(C)(=O)=O)c3)cc12
inactive: Potency [3]

Nc1ccc(S(=O)(=O)O)cc1
inactive: Potency [1] > 92 µM | Potency [2] > 92 µM | Potency [3] | Potency [4] | activity change, negative = cytotoxicity [5] 9.75% | outcome [6] | outcome [7] | outcome [8] | outcome [9] | outcome [10] | outcome [11] | Potency [12] | Potency [13] | Potency [14] | Potency [15] | Potency [16] | Potency [17] | outcome [18] | max response [20] -1.01% and -2.98%
-0.278%: max response [19]

COCCn1c(=O)c(-c2cccs2)nc2cnc(N3CCNCC3)nc21
inactive: Potency [3]

Cc1ccc([N+](=O)[O-])cc1N
inactive: Potency [1] > 92 µM | Potency [2] > 92 µM | Potency [3] | Potency [4] | activity change, negative = cytotoxicity [5] -1.39% | outcome [6] | outcome [7] | outcome [8] | outcome [9] | outcome [10] | outcome [11] | Potency [12] | Potency [13] | Potency [14] | Potency [15] | Potency [16] | Potency [17] | outcome [18] | max response [20] -4.31% and -1.18%
-2.85% and -10.6%: max response [19]

Nc1ccc(Cl)cc1Cl
inactive: Potency [1] > 92 µM | Potency [2] > 92 µM | Potency [3] | Potency [4] | activity change, negative = cytotoxicity [5] 2.81% | outcome [6] | outcome [7] | outcome [8] | outcome [9] | outcome [10] | outcome [11] | Potency [12] | Potency [13] | Potency [14] | Potency [15] | Potency [16] | Potency [17] | outcome [18] | max response [20] 3.51% and 0.0732%
2.24% and -0.667%: max response [19]
